SSB-PriA inh – inhibitors of Klebsiella pneumoniae PriA binding to SSB C-terminal tail, primary screen, biochemical, AlphaScreen; PriA–SSB C-terminal tail interaction (Klebsiella pneumoniae); AlphaScreen SSBct-PriA binding, biotinylated peptide; inhibition, % at 33 µM; 430,000 compounds, 0.6% hits; AID 1272365, 2023; in the data active = inhibition mostly above about 37%, no sharp cut-off; inactive = mostly below about 20%;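 also: plate controls were negative control peptide for no effect and reference peptide for full effect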
Mtb bLac sens – beta-lactam sensitization of Mtb H37Rv, H37Rv; M. tuberculosis H37Rv growth with meropenem, percent inhibition; inhibition, % at 25 µM; 330,000 compounds, 0.27% hits; AID 434955, 2010; call rule not given here;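 also: growth measured after seven days incubation then overnight dye step; 0% = bacteria only wells and 100% = bacteria with antibiotic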
Mtb UGM inh – M. tuberculosis UGM enzyme inhibitors, primary screen, biochemical, fluorescence polarization, single point. UDP-galactopyranose mutase (Mycobacterium tuberculosis (strain ATCC 25618 / H37Rv)), …. purified UGM, fluorescence polarization probe displacement. inhibition, % at 10 µM. 320,000 compounds, 0.06% hits. AID 504406, 2011; in the data active = inhibition above about 10%, passing the limit was not always enough
Rv3671c inh – Rv3671c serine protease inhibitors, primary screen, biochemical, fluorescence polarization, M. tuberculosis H37Rv; AID 2606, 2010; P9WHR9; inhibition, % at 5.96 µM; 320,000 compounds, 0.048% hits; in the data active = inhibition above about 38%;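 also: extracellular domain of Rv3671c used as enzyme; 0% = enzyme with DMSO and 100% = no enzyme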
Target sequence (P9WHR9 whole entry, looked up, the tested form may be a part): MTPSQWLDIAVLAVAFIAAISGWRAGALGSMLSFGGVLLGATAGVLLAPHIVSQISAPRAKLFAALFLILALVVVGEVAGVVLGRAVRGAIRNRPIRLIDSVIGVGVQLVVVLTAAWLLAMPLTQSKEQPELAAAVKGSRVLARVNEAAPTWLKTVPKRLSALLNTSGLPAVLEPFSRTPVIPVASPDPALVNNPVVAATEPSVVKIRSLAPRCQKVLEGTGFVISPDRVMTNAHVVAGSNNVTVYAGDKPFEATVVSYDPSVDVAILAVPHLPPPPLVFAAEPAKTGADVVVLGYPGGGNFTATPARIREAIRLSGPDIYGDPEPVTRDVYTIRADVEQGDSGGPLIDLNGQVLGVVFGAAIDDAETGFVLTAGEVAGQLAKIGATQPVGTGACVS
FBA Mtb inh – Mtb FBA enzyme inhibitors, primary screen, biochemical, fluorescence, strain H37Rv | 360,000 compounds, 2.3% hits | purified M. tuberculosis FBA, fluorescence read-out | inhibition, % at 1 µM;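 also: 0% = vehicle and 100% = reference inhibitor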
Target sequence (P9WQA3 whole entry, looked up): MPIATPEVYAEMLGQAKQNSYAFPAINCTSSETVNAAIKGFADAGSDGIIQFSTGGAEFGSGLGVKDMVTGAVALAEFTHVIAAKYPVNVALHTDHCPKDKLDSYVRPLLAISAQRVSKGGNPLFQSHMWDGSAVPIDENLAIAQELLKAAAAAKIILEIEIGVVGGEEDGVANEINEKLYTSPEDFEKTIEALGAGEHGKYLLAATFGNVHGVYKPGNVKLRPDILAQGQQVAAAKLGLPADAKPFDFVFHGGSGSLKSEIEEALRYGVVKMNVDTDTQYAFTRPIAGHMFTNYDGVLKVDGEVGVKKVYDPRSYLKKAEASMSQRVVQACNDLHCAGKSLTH
GDH-TPI counter-1 – GDH-TPI coupling enzyme inhibitors, primary screen, artefact control for M. tuberculosis FBA inhibitor project, biochemical, absorbance, full deck. GDH-TPI coupled enzyme counterscreen, NADH absorbance. inhibition, % at 4.8 µM. 360,000 compounds, 1.2% hits. AID 588335, 2011; in the data active = inhibition above about 30%;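 also: 0% = DMSO wells and 100% = wells lacking the enzyme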
Mtb FBA inh conf – M. tuberculosis aldolase blockers, biochemical, fluorescence, strain H37Rv, confirmation; inhibition, % at 1 µM; shares compounds with FBA Mtb inh; 5,600 compounds, 78% hits; purified M. tuberculosis FBA, fluorescence read-out;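 also: 0% = vehicle wells and 100% = reference inhibitor wells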
GDH-TPI counter-2 – GDH-TPI coupling enzyme inhibitors, artefact control for M. tuberculosis FBA inhibitor project, biochemical, fluorescence, high throughput; shares compounds with FBA Mtb inh; 5,600 compounds, 81% hits; GDH-TPI coupled enzyme counterscreen; AID 652141, 2013; inhibition, % at 1 µM; in the data active = inhibition above about 10%
GDH-TPI DR – GDH-TPI coupling enzyme inhibitors, dose response, artefact control for M. tuberculosis FBA inhibitor project, biochemical, fluorescence, IC50 | AID 652145, 2013 | IC50, µM | GDH-TPI coupled enzyme assay, artifact counterscreen | 170 compounds, 79% hits | shares compounds with FBA Mtb inh; call rule not given here
* hit, by the source's call. Shown are actives, neighbours in structure and some others; about 3.2% of the full set was active somewhere. Rule as the data show it, unless noted: active = inhibition above about 27%; inactive = the rest.

How did COC(=O)c1ccccc1NC(=O)N1CCCC1 do in these assays?
SSB-PriA inh: -5.5; Mtb bLac sens: -4.1; Mtb UGM inh: 2.2; Rv3671c inh: 3.9; FBA Mtb inh: 28.2*; GDH-TPI counter-1: 3.8; Mtb FBA inh conf: 102.1*; GDH-TPI counter-2: 82.8*

Results for O=c1c2c(nc3cc(-c4ccc(F)cc4)[nH]n13)CCC2 ?
SSB-PriA inh: -16.9; Mtb bLac sens: 5.8; Mtb UGM inh: -2.6; Rv3671c inh: -2.5; FBA Mtb inh: 38.0*; GDH-TPI counter-1: 4.3; Mtb FBA inh conf: 118.9*; GDH-TPI counter-2: 81.5*

How did COc1ccc(CCNc2oc(-c3ccc(C)cc3)nc2C#N)cc1OC do in these assays?
SSB-PriA inh: 2.1; Mtb bLac sens: 3.1; Mtb UGM inh: -2.8; Rv3671c inh: 4.4; FBA Mtb inh: 51.4*; GDH-TPI counter-1: 7.9; Mtb FBA inh conf: 70.0*; GDH-TPI counter-2: 61.6*

How did CC1(C(=O)NCc2ccccc2)Cc2c(-c3ccc4c(c3)OCO4)ccnc2O1 (stereo not drawn) do in these assays?
FBA Mtb inh: 68.6*; GDH-TPI counter-1: -12.4; Mtb FBA inh conf: 109.1*; GDH-TPI counter-2: 104.7*

How did CCCCNC(=S)N(CCN(CC)CC)Cc1cc2cc3c(cc2[nH]c1=O)OCO3 do in these assays?
SSB-PriA inh: -12.9; Mtb bLac sens: -3.5; Mtb UGM inh: -0.9; Rv3671c inh: -5.8; FBA Mtb inh: 32.3*; GDH-TPI counter-1: 32.9*; Mtb FBA inh conf: 15.8; GDH-TPI counter-2: 4.5; GDH-TPI DR: 4.92*

Results for Cc1cc(OC(=O)c2ccco2)c2c3c(c(=O)oc2c1)CCC3 ?
SSB-PriA inh: -10.8; Mtb bLac sens: 4.9; Mtb UGM inh: -0.7; Rv3671c inh: 17.3; FBA Mtb inh: 3.0; GDH-TPI counter-1: 17.2

What do the screens show for `O=C1OC(C(Cl)(Cl)Cl)Nc2ccccc21` (stereo not drawn)?
FBA Mtb inh: 40.3*; Mtb FBA inh conf: active; GDH-TPI counter-2: active

Results for COc1ccc(C=NNC(=O)c2c(-c3ccccc3)noc2C)cc1[N+](=O)[O-] ?
SSB-PriA inh: 4.6

How did COCCn1cc(NC(=O)NCc2cccnc2)c2ccccc21 do in these assays?
SSB-PriA inh: -6.0

Results for Cc1ccc2nc(C)cc(NN=Cc3ccc(F)cc3)c2c1 ?
SSB-PriA inh: 2.5

What do the screens show for `CN1CCN(C(=O)CSc2nc(-c3cccs3)ccc2C#N)CC1`?
SSB-PriA inh: 15.7; Mtb bLac sens: -17.0; Mtb UGM inh: -1.5; Rv3671c inh: -2.4; FBA Mtb inh: 49.7*; GDH-TPI counter-1: 27.9; Mtb FBA inh conf: active; GDH-TPI counter-2: active

Results for Cc1nc2ccccn2c1C(=O)NCCCN1CCOCC1 ?
SSB-PriA inh: -16.8; Mtb bLac sens: -6.5; Mtb UGM inh: 2.6; Rv3671c inh: 2.8; FBA Mtb inh: 2.5; GDH-TPI counter-1: 6.3

Results for CCN(CC)C(=N)C(C#N)=NNc1ccc(C)cc1 ?
SSB-PriA inh: 5.5

What do the screens show for `CC(C)CS(=O)(=O)Nc1ccc2c(c1)CCC(=O)N2Cc1ccccc1`?
SSB-PriA inh: -8.0

Results for O=C(CSc1nc2sc3c(c2c(=O)n1-c1ccccc1)CCC3)N1CCC(c2noc3ccc(F)cc23)CC1 ?
SSB-PriA inh: -7.0

How did c1ccc(C2CC(c3cccs3)=NN2c2ccccc2)cc1 (stereo not drawn) do in these assays?
SSB-PriA inh: -28.6; Mtb bLac sens: 2.5; Mtb UGM inh: -0.6; Rv3671c inh: 5.3; FBA Mtb inh: 87.0*; GDH-TPI counter-1: 7.4; Mtb FBA inh conf: 170.6*; GDH-TPI counter-2: 119.0*

Results for CN1CCN(C=Nc2c(C#N)cnn2C)CC1 ?
SSB-PriA inh: -19.9

Results for COc1ccc(-c2oc3cccnc3c2/C=C/c2ccc(OC)c(OC)c2)cc1 ?
SSB-PriA inh: -28.4; Mtb bLac sens: 12.5; Mtb UGM inh: 3.0; Rv3671c inh: -4.4; FBA Mtb inh: 93.5*; GDH-TPI counter-1: 15.3; Mtb FBA inh conf: active; GDH-TPI counter-2: 195.2*

Results for Cn1nc(-c2ccc(Cl)cc2)c2cc(C(=O)NCCCN3CCCC3)sc21 ?
SSB-PriA inh: 6.9; Mtb bLac sens: 65.2; Mtb UGM inh: -0.9; Rv3671c inh: -10.2; FBA Mtb inh: 35.2*; GDH-TPI counter-1: 13.0; Mtb FBA inh conf: 80.8*; GDH-TPI counter-2: 70.7*

Results for CCN1CCCC1CNC(=O)c1[nH]c2ccc(OC)cc2c1C (stereo not drawn) ?
SSB-PriA inh: -5.9; Mtb bLac sens: 6.9; Mtb UGM inh: 4.2; Rv3671c inh: 3.0; FBA Mtb inh: 45.0*; GDH-TPI counter-1: 8.3; Mtb FBA inh conf: active; GDH-TPI counter-2: active

How did CCN1CCN(S(=O)(=O)c2nn(Cc3cc(C)ccc3C)cc2C(=O)O)CC1 do in these assays?
SSB-PriA inh: -6.0

Results for Cn1c(SCc2cccc(C#N)c2)nc2ccccc2c1=O ?
SSB-PriA inh: -6.0; Mtb bLac sens: -2.1; Mtb UGM inh: 0.5; Rv3671c inh: 1.1; FBA Mtb inh: 28.6*; GDH-TPI counter-1: 5.5; Mtb FBA inh conf: 8.5; GDH-TPI counter-2: 6.6

What do the screens show for `CN(C)c1ccc(CCNC(=O)COc2ccc(Cl)cc2Cl)cc1`?
SSB-PriA inh: 30.0

Results for N#Cc1c(N=Cc2c(O)ccc3ccccc23)oc(-c2ccccc2)c1-c1ccccc1 ?
SSB-PriA inh: 2.0

What do the screens show for `CCCN(CCC)CCNC(=O)c1cn(C)c(=O)c2c1c1ccccc1n2C`?
SSB-PriA inh: -8.4; FBA Mtb inh: 18.3; GDH-TPI counter-1: 4.1

Assay outcomes deposited in PubChem BioAssay by several laboratories.
